ssDAF12 agonist: S. stercoralis DAF-12 nuclear receptor activators, primary screen, cell-based, luminescence, HEK293, GRIP1 co-expression, lit1-tk-luc | AID 652126, 2013 | HEK293 ssDAF-12/GRIP1 lit1-tk-luc reporter; % of 3 µM dafachronic acid response | 370,000 compounds, 1% hits | activation, % at 6.8 µM;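 active = activation above the mean over all tested compounds plus 3 SD, cut at about 0.9% in these data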;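 also: 0% = DMSO-only wells and 100% = 3 µM delta7-dafachronic acid wells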
hgDAF12 agonist: H. glycines DAF-12 receptor agonists, primary screen, cell-based, luminescence, HEK293, GAL4 fusion, UAS-luciferase; activation, % at 6.8 µM; 370,000 compounds, 1.8% hits; Nuclear hormone receptor DAF-12 (Heterodera glycines), GAL4 fusion; AID 687014, 2013; HEK293 GAL4-hgDAF12 UAS-luciferase reporter, agonist luminescence; normalized to butyrate control;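 active = activation above a cutoff set at the mean of all screened compounds plus 3 SD, cut at about 10% in these data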;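 also: 0% = DMSO wells and 100% = sodium butyrate wells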
hcDAF-12 act: H. contortus DAF-12 nuclear receptor activators, primary screen, cell-based, luminescence, HEK293, lit1-tk-luc reporter; HEK293 hcDAF-12 lit1-tk-luc reporter; 0% DMSO, 100% Δ7-dafachronic acid; activation, % at 6.8 µM; 370,000 compounds, 1.4% hits; AID 652067, 2013;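 active = activation above the mean of all tested compounds plus 3 SD, cut at about 5.5% in these data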;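 also: 100% = response to 3 µM Δ7-dafachronic acid high control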
DAX1 inh-1: DAX1 (NR0B1) inhibitors, primary screen, cell-based, HEK293, Gal4-DAX1, luciferase luminescence; HEK293 Gal4-DAX1 luciferase reporter; inhibition, % at 6.75 µM; 340,000 compounds, 0.99% hits; AID 504766, 2011;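 active = inhibition above the mean over all tested compounds plus 3 SD, cut at about 4.2% in these data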;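 also: 0% = DAX1-transfected cells with DMSO and 100% = empty-vector control cells with DMSO; inhibition shows as a rise in luminescence from relieved DAX1 repression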
Target sequence (P51843 207-470 limits assumed): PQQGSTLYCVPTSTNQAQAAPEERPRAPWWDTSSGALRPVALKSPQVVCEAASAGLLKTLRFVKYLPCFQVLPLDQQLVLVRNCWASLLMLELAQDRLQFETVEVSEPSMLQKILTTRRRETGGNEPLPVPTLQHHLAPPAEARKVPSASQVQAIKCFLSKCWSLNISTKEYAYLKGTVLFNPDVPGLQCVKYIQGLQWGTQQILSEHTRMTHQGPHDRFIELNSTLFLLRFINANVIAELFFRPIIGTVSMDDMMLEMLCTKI
DAX1 inh-2: DAX1 (NR0B1) inhibitors on StAR promoter, primary screen, cell-based, luminescence, SF-1 (NR5A1), full-length DAX-1; HEK293T StAR-luciferase reporter, SF-1/DAX-1 repression relief; inhibition, % at 6.8 µM; 370,000 compounds, 1.1% hits;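 active = inhibition above the mean over all tested compounds plus 3 SD, cut at about 3.6% in these data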;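 also: 0% = DAX-1 cells with DMSO and 100% = cells lacking DAX-1 with DMSO; higher inhibition means more luminescence from relief of DAX-1 repression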
SMARCA2 activ: SMARCA2 (BRM) function activators, primary screen, cell-based, luminescence, high throughput | MG213 cells, MMTV-luciferase reporter, dexamethasone, overnight | activation, % at 9.1 µM | 370,000 compounds, 1% hits | AID 652017, 2013; in the data active = activation above about 7.8%;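 also: 0% = vehicle wells and 100% = reference activator wells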
An asterisk follows results filed as active; x = not tested or not shown; ! = not confirmed by another sample. Compounds with a hit are over-represented: about 4.8% of the library has one in this group of screens.

SMILES	ssDAF12 agonist	hgDAF12 agonist	hcDAF-12 act	DAX1 inh-1	DAX1 inh-2	SMARCA2 activ
CCOC(=O)[C@]12Cc3cc4ccccc4cc3[C@H]1N(Cc1ccccc1)C(=O)c1cc(OC)ccc12	-1	5	0	x	3.7*	1
CCOC(=O)CC(SP1(=S)OCC2(CC=CCC2)CO1)C(=O)OCC (stereo not drawn)	-1	-3	1	0	3.9*	-3
COc1cccc2c1C(=O)c1c(O)c3c(c(O)c1C2=O)CC(O)(C(C)=NO)CC3OC1CC(N)C(O)C(C)O1 (stereo not drawn)	1.9*	3	5	-3	-3	-7
COC(=O)C1=C(c2ccc3ccccc3c2)C[C@@H]2CC[C@H]1N2C(=O)NC(C)C	-1	2	-2	-1	-1	0
O=C(Nc1nccs1)c1c(O)c2c(n(Cc3ccco3)c1=O)CCCC2	1.3*	1	5	1	0	-3
O=C1NC(=S)NC(=O)C12C(c1ccc(F)cc1)NC(=S)NC2c1ccc(F)cc1 (stereo not drawn)	-1	2	2	-1	0	-1
Cc1ccc(N2C(=O)NC(=O)/C(=C\c3cn(CC(=O)O)c4ccccc34)C2=O)cc1	1.4*	2	4	2	0	0
CN(C)C(=O)Oc1ccc(OCc2nc3ccccc3[nH]2)cc1	0	11*	3	-2	3	0
CC(C)NS(=O)(=O)c1ccc(OCC(=O)N2CCN(C)CC2)cc1	-1	6	0	4.4*	0	0
COc1ccc(OC)c(C(c2c(O)c3ccccc3oc2=O)c2c(C)n(C)n(-c3ccccc3)c2=O)c1 (stereo not drawn)	-1	0	-1	6.6*	0	0
CC(C)C1C(C#N)=C(N)Oc2c1c(=O)oc1ccccc21 (stereo not drawn)	-1	-2	0	0	4.0*	-5
CN1CCC(=O)N(CCN=[N+]=[N-])CC1	-2	-1	-2	-1	0	1
Cc1cc(C)c(C)c(C(O)(C(=O)O)c2ccccc2)c1 (stereo not drawn)	-1	-2	-1	0	1	-1
CC(Cc1ccccc1)NC(=O)c1ccc(N)cc1 (stereo not drawn)	1	9	3	4.8*	1	5
O=C(O)c1nn(Cc2ccc(Cl)cc2)c2ccccc12	-1	-2	2	0	1	-5
C=Cn1ccnc1P(=S)(c1ccc(Cl)cc1)c1nccn1C=C	0	0	0	5.2*	0	-2
CN1CCc2c([nH]c3ccccc23)C1	-1	7	5	-1	-1	1
CC1=C2[C@@H]3OC(=O)[C@H](C)C3CC[C@@]2(C)C=CC1=O (stereo partly drawn)	-1	-3	-2	0	0	0
CC(=O)C1C2c3ccccc3O[C@@]1(C)N=c1s/c(=C/c3ccoc3)c(=O)n12 (stereo partly drawn)	-1	-2	-3	-1	0	3
COC(=O)C1=Nc2ccccc2/C1=C\c1c(O)n(-c2cc(OC)ccc2OC)c(=O)[nH]c1=O	-1	3	5.8*	0	0	-2
CNC(=O)O/N=C(\C)Cc1nnn(-c2cc(C)on2)n1	-1	2	0	5.1*	0	-1
Cc1cc(S(N)(=O)=O)ccc1N=Cc1c(O)n(-c2ccccc2)c(=O)[nH]c1=O	0	-2	1	3	0	-1
COc1ccc(-c2nc3ccc(Br)cn3c2CC(=O)N2CCCC2)cc1OC	0	1	0	x	0	-3
Clc1cccc(N2Cc3cc(-c4ccccc4)ccc3-n3nncc3C2)c1	-1	-6	-1	x	-4	5
CN1CCN(C(=O)COc2ccc3ccccc3c2)CC1	0	3	1	0	0	1
SMILES	ssDAF12 agonist	hgDAF12 agonist	hcDAF-12 act	DAX1 inh-1	DAX1 inh-2	SMARCA2 activ
Cc1ccccc1N1CCN(Cc2ccc3c(c2)OCO3)CC1	0	-2	-3	-1	0	-4
COCCCN=Cc1c(O)[nH]c(=S)[nH]c1=O	-1	2	-2	7.0*	1	-1
COC(=O)C1=C(c2ccc(OCc3ccccc3)cc2)C[C@@H]2CC[C@H]1N2C(=O)NCc1ccccc1C(F)(F)F	-1	1	-2	-1	-1	-2
COC(=O)C1=C(N)Oc2cc(C)oc(=O)c2C12C(=O)Nc1ccccc12 (stereo not drawn)	1.0*	-2	5	0	0	-2
Cc1nn(CC(C)C)c(Cl)c1C(=O)NC1CCC(C)CC1 (stereo not drawn)	1	6	4	1	4.2*	6
O=C1NC(=O)N(CCC2=CCCCC2)C(=O)/C1=C/c1cccs1	1.7*	1	1	x	0	2
CC1=NCCc2c1[nH]c1ccccc21	1.0*	-1	6.3*	0	0	1
CC(C)C[C@H]1COc2cccc(N3CCN(C)CC3)c2S(=O)(=O)N1	-1	1	-1	x	4.2*	-4
COC(=O)C1=C(c2ccc(Cl)c(C(F)(F)F)c2)C[C@@H]2CC[C@H]1N2C(=O)NCC1CC1	-1	-2	-2	0	-1	1
CCOP(=O)(C#Cc1ccccc1)C(O)c1ccc(Br)cc1 (stereo not drawn)	-1	-2	-2	4.6*	0	-1
O=C1NC(=O)C2(Cc3cc([N+](=O)[O-])ccc3N3CCN(C(=O)c4ccccc4)CC32)C(=O)N1 (stereo not drawn)	-1	0	1	0	0	-2
CC12CN3CCN(CC(C3)/C1=N/NC(N)=O)C2	-1	-1	-2	2	0	-1
COCCOC(=O)C1=C(C)OC(N)=C(C(=O)OC)C12C(=O)Nc1ccccc12 (stereo not drawn)	1	1	3	0	0	-4

Source: PubChem
